Experimental data: PubChem BioAssay (NCATS)
Results filed as inconclusive are left out. Calls of active or inactive are those of the source. Unless noted, calls follow the shape of the dose curve; as a rule, active = well fitted curve in the direction sought with a large enough effect; inconclusive = small, poorly fitted or top-dose-only effect, or another doubt; inactive = no such curve, though single readings can be large; an effect the other way counts as inactive or inconclusive.

Assays:
[1] = Cellular Toxicity (caspase-3) MRC-5 (AID 659);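 also: 0% = DMSO basal and 100% = 10 µM staurosporine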
Outline: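 Luminescence from caspase-cleaved aminoluciferin substrate (Caspase-Glo 3/7, 1 hr RT) reports caspase 3/7 activity in MRC-5 lung fibroblasts after 16 hr compound exposure. Normalized to DMSO basal and 10 uM staurosporine as 100%; AC50 from Hill fits.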

[2] = Cellular Toxicity (caspase-3) Mesangial (AID 660);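 also: cells exposed to compound for 16 h before the caspase read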
Outline: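 Human renal glomerular mesangial cells (1000/well) were treated with compounds for 16 h at 37 °C in complete medium, then caspase 3/7 activity was read by Caspase-Glo luminescence. Data were normalized to DMSO and 100 uM tamoxifen; AC50 from Hill fits.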

[3] = Cellular Toxicity (caspase-3) SK-N-SH (AID 661);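 also: 0% = DMSO basal and 100% = 10 µM staurosporine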
Outline: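 SK-N-SH human neuroblastoma cells (1500/well) were treated with compounds for 16 hr at 37 °C in complete medium; caspase 3/7 activity was read by Caspase-Glo luminescence. AC50 came from Hill fits of data normalized to DMSO and 10 uM staurosporine.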

[4] = Cellular Toxicity (caspase-3) H-4-II-E (AID 663);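 also: cells exposed to compound for 16 hr before readout; 0% = DMSO basal and 100% = 100 µM tamoxifen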
Outline: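 Luminescence from caspase-cleaved aminoluciferin substrate, read 20 min after reagent addition, reports caspase 3/7 activation in rat H-4-II-E cells after 16 hr compound exposure. Normalized to DMSO (basal) and 100 uM tamoxifen (100%); AC50 from Hill fits.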

[5] = Cellular Toxicity (caspase-3) Hek293 (AID 664);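 also: cells exposed to compound for 16 h at 37 °C before readout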
Outline: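 HEK293 cells were exposed to compounds in complete medium for 16 hr at 37 °C, then caspase-3/7 activity was read by Caspase-Glo 3/7 luminescence after 20 min at room temperature. Data normalized to DMSO and 100 uM tamoxifen; AC50 from Hill fits.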

[6] = Cellular Toxicity (caspase-3) N2a (AID 665);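 also: compound exposure lasted 16 h at 37 °C before readout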
Outline: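 Mouse N2a neuroblastoma cells (1500/well) were treated with compounds for 16 h at 37 °C, then caspase-3/7 activity was read by Caspase-Glo luminescence after 1 h at room temperature. Data were normalized to DMSO and 10 uM staurosporine; AC50 from Hill fits.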

[7] = Cellular Toxicity (caspase-3) NIH 3T3 (AID 666);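 also: 0% = DMSO basal and 100% = 100 µM tamoxifen stimulation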
Outline: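 Mouse NIH 3T3 fibroblasts (1000 cells/well) were treated with compound for 16 hr at 37°C in complete medium; caspase-3/7 activity was read by Caspase-Glo luminescence. Normalized to DMSO and 100 uM tamoxifen; AC50 from Hill fits.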

[8] = Cellular Toxicity (caspase-3) Renal Proximal Tubule (AID 667);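 also: cells exposed to compound for 16 hours at 37 °C before detection; 0% = DMSO basal and 100% = 10 µM staurosporine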
Outline: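 Primary rat proximal tubule cells, 1000/well, 5 h plating at 37 °C, then compound 16 h at 37 °C. Caspase-Glo 3/7 reagent, 1 h RT, luminescence. Normalized to DMSO (basal) and 10 uM staurosporine (100%); Hill-fit AC50.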

[9] = Cell Viability - LYMP2-001 (AID 921);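 also: series mostly up to about 92 µM; 0% = DMSO only and full inhibition = tetraoctylammonium bromide control wells; nearly all actives have a fitted effect of over 70% in size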
Outline: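 Human lymphoblastoid cells (Coriell), 2500 per well, were preincubated 5 hr at 37 C, then exposed to compounds in complete medium for 24 hr at 37 C. Cellular ATP was read by CellTiter-Glo luminescence; AC50 from Hill fits of concentration-response data.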

[10] = MultiTox-Fluor Cytotoxicity Assay - LYMP1-001 - Dead Cells (AID 946)
Outline: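 Cytotoxicity as increased dead-cell protease fluorescence (bis-AAF-R110, 485/520 nm), read 60 min after MultiTox-Fluor reagent. Human lymphoblastoid line exposed 16 h; Hill-fitted AC50, with DMSO as 0% and 15 uM tetraoctylammonium bromide as 100%.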

[11] = MultiTox-Fluor Cytotoxicity Assay - LYMP1-001 - Live Cells (AID 947);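 also: 0% = DMSO only and full inhibition = tetraoctylammonium bromide control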
[12] = Cell Viability - LYMP1-002 - Assay at 16 hr (AID 948);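 also: 0% = DMSO alone and full effect = 92 µM tetraoctylammonium bromide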
Outline: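 Human lymphoblastoid cells (LYMP1-002), 2500/well, were preincubated 5 hr at 37 C, then exposed to compounds for 16 hr at 37 C in complete medium. Cellular ATP was read by CellTiter-Glo luminescence after 30 min at room temperature; AC50 from Hill fits.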

[13] = MultiTox-Fluor Cytotoxicity Assay - LYMP1-002 - Live Cells (AID 955); also: % is scaled to controls: 0 for no effect and ±100 for the full control effect
Outline: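 Human lymphoblastoid LYMP1-002 cells, 2500/well in complete medium, rested 5 hr at 37 C, then exposed to compounds for 16 hr at 37 C. Live-cell protease cleavage of GF-AFC read by fluorescence (Ex/Em 405/510) after 60 min at room temperature; AC50 from Hill fits.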

[14] = MultiTox-Fluor Cytotoxicity Assay - LYMP1-003 - Dead Cells (AID 961); also: nearly all actives have a fitted effect of over 70% in size
Outline: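 Dead-cell protease release, detected as bis-AAF-R110 fluorescence at 485/520 nm, was measured in LYMP1-003 cells after 16 h compound treatment at 37 C. AC50 values came from Hill-modeled qHTS curves normalized to DMSO (0%) and 15 uM tetraoctylammonium bromide (100%).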

[15] = MultiTox-Fluor Cytotoxicity Assay - LYMP1-003 - Live Cells (AID 962);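 also: 0% = DMSO only and full loss = 92 µM tetraoctylammonium bromide; cytotoxic hits lower the live-cell protease signal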
Outline: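 LYMP1-003 human lymphoblastoid cells (2500/well) in complete medium were preincubated 5 hr at 37 C, then exposed to compounds for 16 hr at 37 C. Live-cell protease cleavage of GF-AFC read by fluorescence (Ex/Em 405/510); AC50 from Hill fits.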

[16] = qHTS assay for small molecule agonists of the antioxidant response element (ARE) signaling pathway measured by Nrf2-dependant transcriptional activity (AID 720636; active = well fitted curve in the direction sought with a large enough effect in the repeat runs; an effect the other way counts as inactive or inconclusive;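 also: HepG2 cells with an ARE-driven luciferase reporter; % of control where 0% means no effect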)
Outline: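 In HepG2 cells engineered with an Nrf2-responsive luciferase gene, ARE induction was quantified as luminescence after 16 hr compound treatment at 37 C.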

[17] = qHTS assay for small molecule antagonists of the retinoid-related orphan receptor gamma (ROR-gamma) signaling pathway - cell viability counter screen (AID 720652; active = well fitted curve in the direction sought with a large enough effect in the repeat runs; an effect the other way counts as inactive or inconclusive;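 also: CHO reporter cells with doxycycline-induced ROR-gamma expression; series mostly up to about 92 µM; compound exposure lasted 16 hr before ATP read; % is scaled to controls: 0 for no effect and ±100 for the full control effect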)
Outline: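 Counter screen in CHO cells carrying TET-inducible ROR-gamma and an ROR response element-luciferase reporter; cells plated 5 hr, compound pinned, doxycycline added, then 16 hr at 37 C. Viability read as intracellular ATP by CellTiter-Glo luminescence.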

[18] = qHTS assay for small molecule agonists of the antioxidant response element (ARE) signaling pathway measured by Nrf2-dependant transcriptional activity - cell viability counter screen (AID 720653; active = well fitted curve in the direction sought with a large enough effect in the repeat runs; an effect the other way counts as inactive or inconclusive; also: % is scaled to controls: 0 for no effect and ±100 for the full control effect); conditions: ARE-bla HepG2 viability, CellTiter-Glo ATP luminescence, 16 h; hits give low values
Outline: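 ARE-bla HepG2 cells (2,000/well) rested 5 hrs at 37C/5% CO2, then exposed to compounds in DMSO for 16 hrs. Viability was read in the same wells as intracellular ATP by luminescence, 30 min at room temperature after reagent addition.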

[19] = qHTS assay for cell viability of HEK293 cells (AID 743288); conditions: ATP luminescence (CellTiter-Glo), 18 h, hits give low values; also: % is scaled to controls: 0 for no effect and ±100 for the full control effect; nearly all actives have a fitted effect of over 50% in size
Outline: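 Parental HEK293 cells were seeded at 2,000 cells/well, rested at least 5 h at 37 C, then exposed to compounds in DMSO for 18 h at 37 C. Viability was read as ATP-dependent luciferase luminescence after 30 min at room temperature.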

[20] = qHTS assay for cell viability of the p53RE-bla HCT-116 cell line (AID 743292); also: % is scaled to controls: 0 for no effect and ±100 for the full control effect; nearly all actives have a fitted effect of over 55% in size
Outline: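 Intracellular ATP of p53RE-bla HCT-116 cells measured by luciferase luminescence following 16 h compound incubation at 37 C; DMSO-only wells served as vehicle controls.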

Measured: max response

CN(C)CCOC(c1ccccc1)c1ccccc1 (tested in a mixture with another compound)
inactive: [1] | [2] | [3] | [4] | [5] | [6] | [7] | [8] | [9] | [10] | [11] | [12] | [13] | [14] | [15] | [16] | [17] | [18] -6.81% | [19] 3.64% | [20]
